Measurements: PubChem BioAssay (NCATS)
Results filed as inconclusive are left out. The source made the active and inactive calls. The call rests on the fitted dose curve; in most records, active means well fitted curve in the direction sought with a large enough effect; inconclusive means small, poorly fitted or top-dose-only effect, or another doubt; inactive means no such curve, though single readings can be large; an effect the other way counts as inactive or inconclusive.

Key:
CRL-7250 = normal cell line; assay: Cytotoxic Profiling of Annotated Libraries Using Quantitative High-Throughput Screening (AID 1296008); conditions: Five cell lines viability, CellTiter-Glo ATP luminescence, 48-72 h; max response: hits give low values; further: nearly all actives have a fitted effect of over 60% in size; on max response: on the % scale 0 is the no-effect control and ±100 the full control effect
Outline: (§1)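 Compounds were pin-transferred onto cells and incubated 48 or 72 hr at 37 degree Celsius, 95% humidity. CellTiter-Glo was added, plates sat 10 min at room temperature, then ATP-coupled luminescence was imaged as the viability read-out.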

HaCat [1] = assay: as above; conditions: Five cell lines viability, CellTiter-Glo ATP luminescence, 48-72 h; max response: hits give low values
Outline: as §1

KB-3-1 = assay: as above; conditions: Five cell lines viability, CellTiter-Glo ATP luminescence, 48-72 h; max response: hits give low values
Outline: as §1

NIH3T3 = assay: as above; conditions: Five cell lines viability, CellTiter-Glo ATP luminescence, 48-72 h; max response: hits give low values
Outline: as §1

HACAT [2] = assay: qHTS assay to identify novel small-molecules to repurpose for Merkel cell carcinoma treatment (AID 1296009); conditions: MCC and control cell lines, CellTiter-Glo viability, 72 h; at 44.8 µM (top of the series) unless noted; further: nearly all actives have a fitted effect of over 60% in size
Outline: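 Cells exposed to NPC (8-point) and MIPE (11-point) compound dilutions for 72 hr at 37 degree celsius; viability read by CellTiter-Glo luminescence, normalized to no-cell and DMSO in-plate controls.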

C33A = assay: Primary qHTS to identify gynecologic anti-cancer compounds using libraries of approved drugs and bioactive compounds (AID 1345084); conditions: Gynecologic cancer cell panel viability, ATPlite luminescence, 48 h; series mostly up to 57.5 µM; further: on the % scale 0 is the no-effect control and ±100 the full control effect; nearly all actives have a fitted effect of over 55% in size
Outline: (§2)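 ATP-based viability (ATPlite), 1,000 cells/well, 16 h pre-incubation, 48 h compound at 37 C, 5% CO2, 15 min RT before read.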

CAOV3 = assay: as above; conditions: Gynecologic cancer cell panel viability, ATPlite luminescence, 48 h; series mostly up to 57.5 µM
Outline: as §2

CASKI = assay: as above; conditions: Gynecologic cancer cell panel viability, ATPlite luminescence, 48 h; series mostly up to 57.5 µM
Outline: as §2

Es-2 = assay: as above; conditions: Gynecologic cancer cell panel viability, ATPlite luminescence, 48 h; series mostly up to 57.5 µM
Outline: as §2

HeLa = assay: as above; conditions: Gynecologic cancer cell panel viability, ATPlite luminescence, 48 h; series mostly up to 57.5 µM
Outline: as §2

Hek293T = assay: as above; conditions: Gynecologic cancer cell panel viability, ATPlite luminescence, 48 h, control line for the selectivity index; series mostly up to 57.5 µM
Outline: as §2

JEG-3 = assay: as above; conditions: Gynecologic cancer cell panel viability, ATPlite luminescence, 48 h; series mostly up to 57.5 µM
Outline: as §2

OV90 = assay: as above; conditions: Gynecologic cancer cell panel viability, ATPlite luminescence, 48 h; series mostly up to 57.5 µM
Outline: as §2

C=C1C(OC2OC(CO)C(O)C(O)C2O)CC2C(C)(C)C(O)CCC2(C)C1CC/C(C)=C\COC(=O)CC(=O)O (centres undefined)
inactive: max response (CRL-7250) -0.672% | outcome (HaCat [1]) | outcome (KB-3-1) | max response (NIH3T3) 3.9% | outcome (HACAT [2]) inactive [at 17.4 µM] | Potency (C33A) | Potency (CAOV3) | Potency (CASKI) | Potency (Es-2) | Potency (HeLa) | Potency (Hek293T) | Potency (JEG-3) | Potency (OV90)

C[C@@H](NC(=O)c1ccc(C#Cc2cccc(F)c2)cn1)C(C)(C)O
inactive: max response (CRL-7250) -12.8% | outcome (HaCat [1]) | max response (KB-3-1) 7% | max response (NIH3T3) 2.74% | outcome (HACAT [2]) | Potency (C33A) | Potency (CAOV3) | Potency (CASKI) | Potency (Es-2) | Potency (HeLa) | Potency (Hek293T) | Potency (JEG-3) | Potency (OV90)

CC(=O)O[C@]1(C(C)=O)CC[C@H]2[C@@H]3CCC4=CC(=O)CCC4=C3[C@@H](c3ccc(N(C)C)cc3)C[C@@]21C
inactive: outcome (CRL-7250) | outcome (HaCat [1]) | max response (KB-3-1) -14.7% | max response (NIH3T3) -1.52% | outcome (HACAT [2]) | Potency (C33A) | Potency (CAOV3) | Potency (CASKI) | Potency (Es-2) | Potency (HeLa) | Potency (Hek293T) | Potency (JEG-3) | Potency (OV90)

CC(=O)c1c(C)cc2cccc(O)c2c1O[C@@H]1O[C@H](CO)[C@@H](O)[C@H](O)[C@H]1O
inactive: max response (CRL-7250) -1.95% | outcome (HaCat [1]) | outcome (KB-3-1) | max response (NIH3T3) -3.48% | outcome (HACAT [2]) | Potency (C33A) | Potency (CAOV3) | Potency (CASKI) | Potency (Es-2) | Potency (HeLa) | Potency (Hek293T) | Potency (JEG-3) | Potency (OV90)

Cc1ccc(-c2ncc[nH]2)cc1NC(=O)c1ccc(OCc2ccccn2)cc1
inactive: max response (CRL-7250) -5.69% | outcome (HaCat [1]) | max response (KB-3-1) -1.78% | max response (NIH3T3) -1.84% | outcome (HACAT [2]) | Potency (C33A) | Potency (CAOV3) | Potency (CASKI) | Potency (Es-2) | Potency (HeLa) | Potency (Hek293T) | Potency (JEG-3) | Potency (OV90)

C=C1C(=O)OC2C=C(C)CC/C=C(\CO)CC(O)C12 (centres undefined)
inactive: max response (CRL-7250) -3.89% | outcome (HaCat [1]) | max response (KB-3-1) 5.92% | max response (NIH3T3) -2.7% | outcome (HACAT [2]) | Potency (C33A) | Potency (CAOV3) | Potency (CASKI) | Potency (Es-2) | Potency (HeLa) | Potency (Hek293T) | Potency (JEG-3) | Potency (OV90)

CC1OC2OC(=O)C3(C)CC4C5(CO5)C5=CC(=O)OC(C)(C)C5=CC(=O)C4(C)C(C1=O)C23 (centres undefined)
inactive: max response (CRL-7250) -8.36% | outcome (HaCat [1]) | outcome (KB-3-1) | max response (NIH3T3) 1.81% | outcome (HACAT [2]) inactive [at 17.4 µM] | Potency (C33A) | Potency (CAOV3) | Potency (CASKI) | Potency (Es-2) | Potency (HeLa) | Potency (Hek293T) | Potency (JEG-3) | Potency (OV90)

C=C(CCC1C(C)(O)CCC2C(C)(C)C(O)CCC12C)C(O)CO (centres undefined)
inactive: max response (CRL-7250) -26.3% | outcome (HaCat [1]) | max response (KB-3-1) -9.88% | max response (NIH3T3) -4.7% | outcome (HACAT [2]) | Potency (C33A) | Potency (CAOV3) | Potency (CASKI) | Potency (Es-2) | Potency (HeLa) | Potency (Hek293T) | Potency (JEG-3) | Potency (OV90)

CNCCN1CCC(c2cc(CN(C)C(=O)c3cccc(Oc4ccccc4)c3)ccn2)CC1
inactive: max response (CRL-7250) 1.09% | outcome (HaCat [1]) | max response (KB-3-1) 8.17% | max response (NIH3T3) 1.12% | outcome (HACAT [2]) inactive [at 17.4 µM] | Potency (C33A) | Potency (CAOV3) | Potency (CASKI) | Potency (Es-2) | Potency (HeLa) | Potency (Hek293T) | Potency (JEG-3) | Potency (OV90)

COC1=CC(=O)O/C1=C(/OC)[C@@H]1O[C@H]1c1ccccc1
inactive: max response (CRL-7250) -14.3% | outcome (HaCat [1]) | max response (KB-3-1) -13.4% | max response (NIH3T3) -27.3% | outcome (HACAT [2]) | Potency (C33A) | Potency (CAOV3) | Potency (CASKI) | Potency (Es-2) | Potency (HeLa) | Potency (Hek293T) | Potency (JEG-3) | Potency (OV90)

CC(=O)C=C=C1C(C)(C)CC(O)CC1(C)O[C@@H]1O[C@H](CO[C@H]2OC[C@](O)(CO)[C@H]2O)[C@@H](O)[C@H](O)[C@H]1O (some centres undefined)
inactive: max response (CRL-7250) -2.66% | outcome (HaCat [1]) | outcome (KB-3-1) | max response (NIH3T3) 1.53% | outcome (HACAT [2]) inactive [at 17.4 µM] | Potency (C33A) | Potency (CAOV3) | Potency (CASKI) | Potency (Es-2) | Potency (HeLa) | Potency (Hek293T) | Potency (JEG-3) | Potency (OV90)

CCC/C=C/C=C/C1CC(O)C2(O)C(=O)OCC12 (centres undefined)
inactive: outcome (CRL-7250) | outcome (HaCat [1]) | max response (KB-3-1) 7.96% | max response (NIH3T3) 4.66% | outcome (HACAT [2]) | Potency (C33A) | Potency (CAOV3) | Potency (CASKI) | Potency (Es-2) | Potency (HeLa) | Potency (Hek293T) | Potency (JEG-3) | Potency (OV90)

COC(=O)C(Cc1ccc(OCCn2c(=O)sc3cc(C(=O)c4ccccc4)ccc32)cc1)C(=O)OC
inactive: max response (CRL-7250) -17% | outcome (HaCat [1]) | max response (KB-3-1) 0.264% | max response (NIH3T3) 2.75% | outcome (HACAT [2]) | Potency (C33A) | Potency (CAOV3) | Potency (CASKI) | Potency (Es-2) | Potency (HeLa) | Potency (Hek293T) | Potency (JEG-3) | Potency (OV90)
